What all share (assay): DAPPL (digital affinity profiling via proximity ligation, sequencing); 10 mM Tris-HCl pH 7.5, 50 mM NaCl, 1 mM DTT, 4% glycerol, room temperature, 30 min; GST-TFs on glutathione beads, 16-mer random dsDNA library, 0.1% formaldehyde crosslink after washing; high values mean tight binding
What all share (settings): protein: recombinant; tags: N-terminal GST; dsDNA, one strand shown

One assay deals with T1, FLI1 (Homo sapiens, UniProt Q01543 1-452).
T1 sequence: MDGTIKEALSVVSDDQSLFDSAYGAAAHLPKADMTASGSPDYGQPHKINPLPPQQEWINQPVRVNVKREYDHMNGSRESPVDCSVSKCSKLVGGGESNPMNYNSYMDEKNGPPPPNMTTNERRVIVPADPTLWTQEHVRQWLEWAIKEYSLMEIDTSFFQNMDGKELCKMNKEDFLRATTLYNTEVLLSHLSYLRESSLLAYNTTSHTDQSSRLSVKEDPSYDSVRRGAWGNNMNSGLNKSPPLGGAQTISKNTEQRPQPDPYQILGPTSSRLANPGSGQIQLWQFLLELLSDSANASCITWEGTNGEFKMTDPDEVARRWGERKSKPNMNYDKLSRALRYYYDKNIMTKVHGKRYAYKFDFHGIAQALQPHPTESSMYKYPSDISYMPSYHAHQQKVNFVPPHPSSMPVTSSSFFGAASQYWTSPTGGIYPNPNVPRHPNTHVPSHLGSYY
The procedure, abridged:
(§1)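 Each value of binding signal is a hexamer's read frequency for a factor divided by the same hexamer's frequency in the tag-only sample. Barcoded, bead-captured GST fusions of human transcription factors made in yeast were pooled with that sample and incubated with 200 nmole of a random double-stranded 16-mer DNA library in Tris/NaCl/DTT/glycerol buffer at room temperature for 30 min. Washing, 0.1% formaldehyde crosslinking, proximity ligation, PCR and Illumina NextSeq500 sequencing followed.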

Another assay has as its target T2, ELK1 (Homo sapiens, UniProt P19419 1-428).
T2 sequence: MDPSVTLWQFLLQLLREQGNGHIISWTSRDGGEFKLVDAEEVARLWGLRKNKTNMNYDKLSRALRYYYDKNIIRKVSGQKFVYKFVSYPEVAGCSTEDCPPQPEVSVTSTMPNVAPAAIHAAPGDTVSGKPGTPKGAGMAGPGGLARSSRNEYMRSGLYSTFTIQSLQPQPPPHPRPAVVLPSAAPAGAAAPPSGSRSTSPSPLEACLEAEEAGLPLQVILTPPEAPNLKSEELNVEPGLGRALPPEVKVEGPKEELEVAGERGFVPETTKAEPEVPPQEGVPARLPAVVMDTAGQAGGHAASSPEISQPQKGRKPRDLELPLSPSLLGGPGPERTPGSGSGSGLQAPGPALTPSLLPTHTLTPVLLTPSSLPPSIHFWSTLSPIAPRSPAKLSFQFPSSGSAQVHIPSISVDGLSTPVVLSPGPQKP
In outline: as §1

Another assay addresses T3, GABPA (Homo sapiens, UniProt Q06546 1-454).
T3 sequence: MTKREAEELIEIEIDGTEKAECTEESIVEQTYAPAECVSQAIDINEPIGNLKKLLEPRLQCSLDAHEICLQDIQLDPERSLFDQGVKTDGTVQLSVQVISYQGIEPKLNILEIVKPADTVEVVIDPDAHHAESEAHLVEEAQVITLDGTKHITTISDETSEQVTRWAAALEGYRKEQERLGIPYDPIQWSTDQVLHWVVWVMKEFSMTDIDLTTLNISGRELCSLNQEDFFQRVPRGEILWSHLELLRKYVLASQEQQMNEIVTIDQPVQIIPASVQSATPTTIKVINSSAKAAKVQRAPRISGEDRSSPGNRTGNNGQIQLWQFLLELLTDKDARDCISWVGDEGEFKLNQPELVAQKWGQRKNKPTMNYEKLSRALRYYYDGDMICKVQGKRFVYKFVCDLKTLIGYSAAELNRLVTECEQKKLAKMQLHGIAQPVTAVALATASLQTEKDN
In outline:
as §1

The target of another assay is T4, ERG (Homo sapiens, UniProt P11308 1-479).
T4 sequence: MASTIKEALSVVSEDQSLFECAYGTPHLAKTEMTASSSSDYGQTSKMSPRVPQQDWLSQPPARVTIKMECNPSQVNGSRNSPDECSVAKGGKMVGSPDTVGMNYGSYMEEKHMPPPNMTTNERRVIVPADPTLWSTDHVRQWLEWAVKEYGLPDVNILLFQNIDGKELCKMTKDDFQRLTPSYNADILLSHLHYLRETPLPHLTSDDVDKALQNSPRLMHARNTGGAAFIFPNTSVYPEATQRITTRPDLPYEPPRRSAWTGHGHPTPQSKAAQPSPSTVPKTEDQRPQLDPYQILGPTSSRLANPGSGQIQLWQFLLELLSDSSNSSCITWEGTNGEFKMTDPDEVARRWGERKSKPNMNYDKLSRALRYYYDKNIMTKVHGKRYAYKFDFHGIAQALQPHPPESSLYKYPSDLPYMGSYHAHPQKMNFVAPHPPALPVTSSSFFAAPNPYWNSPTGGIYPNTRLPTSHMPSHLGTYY
The procedure, abridged: as §1

A further assay has as its target ELF1 (Homo sapiens, UniProt P32519 1-619). The procedure, abridged:
as §1

The target of the next assay is T5, EHF (Homo sapiens, UniProt Q9NZC4 1-300).
T5 sequence: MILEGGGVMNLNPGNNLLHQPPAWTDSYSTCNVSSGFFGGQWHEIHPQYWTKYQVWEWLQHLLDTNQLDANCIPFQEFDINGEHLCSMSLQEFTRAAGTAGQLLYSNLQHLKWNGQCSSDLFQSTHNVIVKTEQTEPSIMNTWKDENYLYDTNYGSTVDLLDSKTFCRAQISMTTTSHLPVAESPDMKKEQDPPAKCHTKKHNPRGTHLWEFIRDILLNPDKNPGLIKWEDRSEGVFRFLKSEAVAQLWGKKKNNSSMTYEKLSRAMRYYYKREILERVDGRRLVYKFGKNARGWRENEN
In outline:
as §1

The next assay concerns the target SPI1 (Homo sapiens, UniProt P17947 1-270). The procedure, abridged: as §1
For the next assay, the target named is SPIB (Homo sapiens, UniProt Q01892 1-262). In outline:
as §1

In the next assay the target is T6, ELK3 (Homo sapiens, UniProt P41970 1-407).
T6 sequence: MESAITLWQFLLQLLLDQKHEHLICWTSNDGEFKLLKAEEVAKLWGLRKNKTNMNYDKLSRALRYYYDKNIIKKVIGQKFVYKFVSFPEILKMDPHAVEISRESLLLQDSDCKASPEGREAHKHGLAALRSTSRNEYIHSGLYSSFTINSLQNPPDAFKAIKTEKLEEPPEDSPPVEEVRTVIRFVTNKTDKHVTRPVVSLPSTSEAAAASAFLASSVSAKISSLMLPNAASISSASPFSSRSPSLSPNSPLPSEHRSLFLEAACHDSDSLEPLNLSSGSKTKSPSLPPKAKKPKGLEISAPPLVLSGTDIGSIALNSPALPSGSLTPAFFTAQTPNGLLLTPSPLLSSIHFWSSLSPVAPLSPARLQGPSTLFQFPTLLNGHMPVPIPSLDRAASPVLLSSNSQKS
The procedure, abridged:
as §1

The target of the next assay is T7, FEV (Homo sapiens, UniProt Q99581 1-238).
T7 sequence: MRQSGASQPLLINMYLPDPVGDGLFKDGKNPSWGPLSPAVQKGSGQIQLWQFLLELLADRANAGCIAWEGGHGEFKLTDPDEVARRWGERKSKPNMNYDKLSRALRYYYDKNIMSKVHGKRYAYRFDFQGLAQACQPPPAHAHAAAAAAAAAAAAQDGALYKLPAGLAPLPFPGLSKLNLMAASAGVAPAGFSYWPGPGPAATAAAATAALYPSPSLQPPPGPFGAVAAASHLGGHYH
In outline: as §1

For another assay, the target named is ETV5 (Homo sapiens, UniProt P41161 1-510). In outline: as §1
Another assay deals with T8, SPIC (Homo sapiens, UniProt Q8N5J4 1-248).
T8 sequence: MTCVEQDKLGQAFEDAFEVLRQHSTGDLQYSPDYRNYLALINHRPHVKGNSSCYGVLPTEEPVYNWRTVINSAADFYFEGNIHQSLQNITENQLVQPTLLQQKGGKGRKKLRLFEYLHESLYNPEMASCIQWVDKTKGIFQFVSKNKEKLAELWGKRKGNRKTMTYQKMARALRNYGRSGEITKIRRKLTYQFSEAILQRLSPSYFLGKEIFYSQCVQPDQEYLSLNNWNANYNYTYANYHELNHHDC
The procedure, abridged:
as §1

The target in the next assay is ELF4 (Homo sapiens, UniProt Q99607 1-663). The procedure, abridged:
as §1

The target of another assay is T9, ELK4 (Homo sapiens, UniProt P28324-2 1-405).
T9 sequence: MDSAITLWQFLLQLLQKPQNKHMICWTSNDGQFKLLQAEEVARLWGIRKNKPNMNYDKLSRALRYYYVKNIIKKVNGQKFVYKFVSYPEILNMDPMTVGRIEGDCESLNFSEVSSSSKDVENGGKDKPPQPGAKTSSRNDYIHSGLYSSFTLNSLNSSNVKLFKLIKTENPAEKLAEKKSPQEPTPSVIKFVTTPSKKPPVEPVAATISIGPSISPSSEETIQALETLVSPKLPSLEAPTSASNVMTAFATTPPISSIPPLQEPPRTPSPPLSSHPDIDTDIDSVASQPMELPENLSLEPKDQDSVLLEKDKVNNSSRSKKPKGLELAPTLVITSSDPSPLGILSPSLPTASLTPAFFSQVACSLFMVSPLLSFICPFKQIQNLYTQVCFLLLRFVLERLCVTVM
In outline:
as §1

The target in a further assay is T10, ETV2 (Homo sapiens, UniProt O00321 1-342).
T10 sequence: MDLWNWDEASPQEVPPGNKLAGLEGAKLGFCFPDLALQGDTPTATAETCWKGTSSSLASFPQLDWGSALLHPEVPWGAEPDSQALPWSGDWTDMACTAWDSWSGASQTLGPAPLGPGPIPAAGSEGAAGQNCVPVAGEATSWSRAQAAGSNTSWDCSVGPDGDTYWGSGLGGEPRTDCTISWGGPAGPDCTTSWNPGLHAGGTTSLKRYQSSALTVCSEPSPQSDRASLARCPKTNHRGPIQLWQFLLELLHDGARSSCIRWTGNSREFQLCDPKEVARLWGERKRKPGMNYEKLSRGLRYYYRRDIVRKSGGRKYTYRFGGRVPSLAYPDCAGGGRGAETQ
In outline: as §1

Another assay has as its target T11, ELF3 (Homo sapiens, UniProt P78545 1-371).
T11 sequence: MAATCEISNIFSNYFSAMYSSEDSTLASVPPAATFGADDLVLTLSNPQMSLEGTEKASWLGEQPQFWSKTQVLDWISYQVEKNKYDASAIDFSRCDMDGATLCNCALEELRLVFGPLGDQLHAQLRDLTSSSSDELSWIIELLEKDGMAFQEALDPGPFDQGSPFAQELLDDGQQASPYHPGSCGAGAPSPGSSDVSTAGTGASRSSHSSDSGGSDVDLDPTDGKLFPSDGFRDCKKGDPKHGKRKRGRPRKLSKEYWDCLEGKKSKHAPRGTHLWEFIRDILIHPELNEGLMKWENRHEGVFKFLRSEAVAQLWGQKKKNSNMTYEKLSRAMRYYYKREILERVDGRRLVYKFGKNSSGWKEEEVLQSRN
The procedure, abridged: as §1

In another assay the target is ETV1 (Homo sapiens, UniProt P50549 1-477). The procedure, abridged: as §1
Sequence of ETV1 (P50549 whole entry): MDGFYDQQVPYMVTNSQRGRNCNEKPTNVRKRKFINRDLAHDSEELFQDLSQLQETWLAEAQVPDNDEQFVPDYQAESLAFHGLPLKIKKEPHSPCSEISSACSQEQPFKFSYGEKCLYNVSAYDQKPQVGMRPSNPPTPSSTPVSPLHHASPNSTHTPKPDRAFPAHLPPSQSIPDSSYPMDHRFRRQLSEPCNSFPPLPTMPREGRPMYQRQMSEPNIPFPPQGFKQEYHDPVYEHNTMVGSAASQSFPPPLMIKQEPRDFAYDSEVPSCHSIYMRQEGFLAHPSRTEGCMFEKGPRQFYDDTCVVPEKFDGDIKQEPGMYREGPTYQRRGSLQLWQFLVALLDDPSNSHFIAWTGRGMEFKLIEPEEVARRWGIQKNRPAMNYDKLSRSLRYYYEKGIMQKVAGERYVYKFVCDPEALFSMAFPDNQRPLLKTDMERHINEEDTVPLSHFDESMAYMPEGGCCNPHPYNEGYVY

Sequence of ELF1 (P32519 whole entry): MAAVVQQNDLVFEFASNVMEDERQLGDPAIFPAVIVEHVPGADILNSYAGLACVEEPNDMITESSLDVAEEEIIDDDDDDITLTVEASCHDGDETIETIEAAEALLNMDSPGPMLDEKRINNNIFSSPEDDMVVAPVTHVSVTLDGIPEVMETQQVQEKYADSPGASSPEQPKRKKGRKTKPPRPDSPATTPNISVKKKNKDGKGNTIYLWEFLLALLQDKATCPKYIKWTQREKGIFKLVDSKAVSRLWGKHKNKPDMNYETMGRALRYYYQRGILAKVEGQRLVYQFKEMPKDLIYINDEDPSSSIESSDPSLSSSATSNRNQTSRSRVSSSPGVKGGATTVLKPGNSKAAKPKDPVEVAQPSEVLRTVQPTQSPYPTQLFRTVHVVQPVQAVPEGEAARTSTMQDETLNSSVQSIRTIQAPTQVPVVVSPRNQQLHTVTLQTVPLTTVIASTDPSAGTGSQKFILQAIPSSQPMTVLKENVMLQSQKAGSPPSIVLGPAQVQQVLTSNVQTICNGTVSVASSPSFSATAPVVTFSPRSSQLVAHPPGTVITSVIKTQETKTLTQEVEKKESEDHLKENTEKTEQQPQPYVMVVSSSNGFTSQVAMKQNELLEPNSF
Sequence of SPIB (Q01892 whole entry): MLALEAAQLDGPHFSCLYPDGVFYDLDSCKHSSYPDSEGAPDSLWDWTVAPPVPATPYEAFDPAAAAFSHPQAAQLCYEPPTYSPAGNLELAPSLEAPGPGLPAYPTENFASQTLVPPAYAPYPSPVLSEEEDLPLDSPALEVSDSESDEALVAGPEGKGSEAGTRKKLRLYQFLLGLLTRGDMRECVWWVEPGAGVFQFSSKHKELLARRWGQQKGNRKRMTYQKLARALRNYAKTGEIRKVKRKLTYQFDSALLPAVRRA
Sequence of ELF4 (Q99607 whole entry): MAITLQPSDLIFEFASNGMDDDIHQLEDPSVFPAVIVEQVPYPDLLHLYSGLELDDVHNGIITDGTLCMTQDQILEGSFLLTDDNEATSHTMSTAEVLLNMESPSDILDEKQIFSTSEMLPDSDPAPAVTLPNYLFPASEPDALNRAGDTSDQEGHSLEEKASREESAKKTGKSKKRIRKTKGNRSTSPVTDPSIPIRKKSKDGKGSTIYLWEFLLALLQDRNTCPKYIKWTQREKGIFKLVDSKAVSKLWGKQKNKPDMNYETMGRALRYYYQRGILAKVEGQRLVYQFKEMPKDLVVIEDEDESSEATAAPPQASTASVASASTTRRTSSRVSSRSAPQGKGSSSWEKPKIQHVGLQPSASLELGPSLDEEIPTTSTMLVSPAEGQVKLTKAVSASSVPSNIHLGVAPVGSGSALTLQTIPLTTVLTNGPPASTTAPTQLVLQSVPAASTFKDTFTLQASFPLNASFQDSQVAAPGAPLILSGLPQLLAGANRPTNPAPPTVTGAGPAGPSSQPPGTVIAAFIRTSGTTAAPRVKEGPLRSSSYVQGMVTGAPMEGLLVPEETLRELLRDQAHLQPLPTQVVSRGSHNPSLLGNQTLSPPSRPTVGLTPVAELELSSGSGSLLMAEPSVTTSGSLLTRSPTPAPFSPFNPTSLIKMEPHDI
Sequence of ETV5 (P41161 whole entry): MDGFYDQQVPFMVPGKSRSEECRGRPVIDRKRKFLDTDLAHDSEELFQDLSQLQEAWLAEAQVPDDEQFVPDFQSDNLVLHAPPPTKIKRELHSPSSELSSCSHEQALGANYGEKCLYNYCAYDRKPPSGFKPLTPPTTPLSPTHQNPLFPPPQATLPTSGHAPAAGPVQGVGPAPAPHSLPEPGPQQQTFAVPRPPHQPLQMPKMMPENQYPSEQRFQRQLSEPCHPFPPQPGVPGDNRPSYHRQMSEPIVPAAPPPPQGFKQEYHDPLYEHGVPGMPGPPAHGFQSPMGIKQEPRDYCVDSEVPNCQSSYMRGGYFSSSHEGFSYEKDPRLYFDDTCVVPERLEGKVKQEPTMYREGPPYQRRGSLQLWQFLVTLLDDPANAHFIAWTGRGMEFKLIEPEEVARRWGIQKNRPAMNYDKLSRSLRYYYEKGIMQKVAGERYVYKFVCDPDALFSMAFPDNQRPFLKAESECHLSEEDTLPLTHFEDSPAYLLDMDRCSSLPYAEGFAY

As to CCGGCC, the binding signal with FLI1 is 1.27 fold enrichment (6-mer frequency, TF over GST control); with ELK1, 1.27 fold enrichment (6-mer frequency, TF over GST control); with GABPA, 1.13 fold enrichment (6-mer frequency, TF over GST control); in the assay with ERG, 1.18 fold enrichment (6-mer frequency, TF over GST control); with ELF1, 1.16 fold enrichment (6-mer frequency, TF over GST control); with EHF, 1.1 fold enrichment (6-mer frequency, TF over GST control). Moreover, the binding signal in the assay with SPI1 was 1.04 fold enrichment (6-mer frequency, TF over GST control); with SPIB, 1.18 fold enrichment (6-mer frequency, TF over GST control); in the assay with ELK3 it was 1.33 fold enrichment (6-mer frequency, TF over GST control); with FEV it was 1.54 fold enrichment (6-mer frequency, TF over GST control); with ETV5, 1.17 fold enrichment (6-mer frequency, TF over GST control); in the assay with SPIC it was 1.32 fold enrichment (6-mer frequency, TF over GST control). For the same sequence, the binding signal with ELF4 is 1.08 fold enrichment (6-mer frequency, TF over GST control); with ELK4, 1.27 fold enrichment (6-mer frequency, TF over GST control); with ETV2, 1.22 fold enrichment (6-mer frequency, TF over GST control); with ELF3 it was 1.14 fold enrichment (6-mer frequency, TF over GST control); with ETV1, 1.27 fold enrichment (6-mer frequency, TF over GST control).

GGATGT: the binding signal in the assay with FLI1 is 1.5 fold enrichment (6-mer frequency, TF over GST control); with ELK1 it was 1.7 fold enrichment (6-mer frequency, TF over GST control); in the assay with GABPA it was 1.39 fold enrichment (6-mer frequency, TF over GST control); in the assay with ERG, 1.82 fold enrichment (6-mer frequency, TF over GST control); in the assay with ELF1, 1.44 fold enrichment (6-mer frequency, TF over GST control); with EHF, 1.74 fold enrichment (6-mer frequency, TF over GST control). Moreover, the binding signal is 1.53 fold enrichment (6-mer frequency, TF over GST control) with SPI1; 1.61 fold enrichment (6-mer frequency, TF over GST control) with SPIB; 1.65 fold enrichment (6-mer frequency, TF over GST control) with ELK3; 2.08 fold enrichment (6-mer frequency, TF over GST control) with FEV; 1.77 fold enrichment (6-mer frequency, TF over GST control) in the assay with ETV5; 1.41 fold enrichment (6-mer frequency, TF over GST control) with SPIC. The binding signal was 1.39 fold enrichment (6-mer frequency, TF over GST control) with ELF4; 1.36 fold enrichment (6-mer frequency, TF over GST control) in the assay with ELK4; 1.44 fold enrichment (6-mer frequency, TF over GST control) with ETV2; 1.61 fold enrichment (6-mer frequency, TF over GST control) with ELF3; 1.69 fold enrichment (6-mer frequency, TF over GST control) in the assay with ETV1.

Source of the values: paper PMC7862700, “An all-to-all approach to the identification of sequence-specific readers for epigenetic DNA modifications on cytosine”.
